Data published in ChEMBL document CHEMBL3988442, “University of Dundee, Small-Polar-MMV Screening Library” (2021).
For some assays here: Results with a measured potency or affinity are listed apart.

How the values were obtained:
Design in all cases: scale not given: direction of the effect not stated beside the values
[1] = target: Protein translocase subunit SecA (Escherichia coli (strain K12)) (UniProt P10408); assay: Assay to Identify E. coli SecA ATPase Inhibitors; type: functional; conditions: 30 µM
Chain of Protein translocase subunit SecA (Escherichia coli (strain K12)) (P10408 whole entry): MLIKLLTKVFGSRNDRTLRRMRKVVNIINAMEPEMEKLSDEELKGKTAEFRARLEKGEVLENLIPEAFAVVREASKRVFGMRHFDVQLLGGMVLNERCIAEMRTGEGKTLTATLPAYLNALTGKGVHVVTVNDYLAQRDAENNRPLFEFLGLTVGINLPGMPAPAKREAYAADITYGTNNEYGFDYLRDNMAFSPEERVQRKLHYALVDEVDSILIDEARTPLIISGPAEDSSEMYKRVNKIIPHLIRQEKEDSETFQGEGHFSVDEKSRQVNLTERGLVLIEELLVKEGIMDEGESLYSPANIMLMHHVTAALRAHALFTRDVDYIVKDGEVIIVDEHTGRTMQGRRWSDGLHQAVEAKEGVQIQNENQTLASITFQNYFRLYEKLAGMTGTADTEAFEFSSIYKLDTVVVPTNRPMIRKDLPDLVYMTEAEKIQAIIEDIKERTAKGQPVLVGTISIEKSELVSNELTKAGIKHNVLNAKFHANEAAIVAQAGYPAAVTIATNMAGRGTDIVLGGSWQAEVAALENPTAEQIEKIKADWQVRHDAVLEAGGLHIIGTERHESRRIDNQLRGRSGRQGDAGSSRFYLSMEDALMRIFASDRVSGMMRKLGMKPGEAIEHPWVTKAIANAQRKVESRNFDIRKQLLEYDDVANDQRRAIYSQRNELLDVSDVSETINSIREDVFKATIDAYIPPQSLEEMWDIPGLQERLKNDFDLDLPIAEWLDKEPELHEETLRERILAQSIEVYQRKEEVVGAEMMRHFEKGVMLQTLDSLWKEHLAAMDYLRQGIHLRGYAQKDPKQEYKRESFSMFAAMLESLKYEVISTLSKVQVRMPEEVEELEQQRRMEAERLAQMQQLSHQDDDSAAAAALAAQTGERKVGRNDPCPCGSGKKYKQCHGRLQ

[2] = target: T1, Ubiquitin-activating enzyme e1, putative (Leishmania donovani (strain BPK282A1)) (UniProt E9BSI1); assay: Leishmania donovani Ubiquitin Activating Enzyme (LdE1); type: functional; conditions: 30 µM
T1 sequence (whole entry): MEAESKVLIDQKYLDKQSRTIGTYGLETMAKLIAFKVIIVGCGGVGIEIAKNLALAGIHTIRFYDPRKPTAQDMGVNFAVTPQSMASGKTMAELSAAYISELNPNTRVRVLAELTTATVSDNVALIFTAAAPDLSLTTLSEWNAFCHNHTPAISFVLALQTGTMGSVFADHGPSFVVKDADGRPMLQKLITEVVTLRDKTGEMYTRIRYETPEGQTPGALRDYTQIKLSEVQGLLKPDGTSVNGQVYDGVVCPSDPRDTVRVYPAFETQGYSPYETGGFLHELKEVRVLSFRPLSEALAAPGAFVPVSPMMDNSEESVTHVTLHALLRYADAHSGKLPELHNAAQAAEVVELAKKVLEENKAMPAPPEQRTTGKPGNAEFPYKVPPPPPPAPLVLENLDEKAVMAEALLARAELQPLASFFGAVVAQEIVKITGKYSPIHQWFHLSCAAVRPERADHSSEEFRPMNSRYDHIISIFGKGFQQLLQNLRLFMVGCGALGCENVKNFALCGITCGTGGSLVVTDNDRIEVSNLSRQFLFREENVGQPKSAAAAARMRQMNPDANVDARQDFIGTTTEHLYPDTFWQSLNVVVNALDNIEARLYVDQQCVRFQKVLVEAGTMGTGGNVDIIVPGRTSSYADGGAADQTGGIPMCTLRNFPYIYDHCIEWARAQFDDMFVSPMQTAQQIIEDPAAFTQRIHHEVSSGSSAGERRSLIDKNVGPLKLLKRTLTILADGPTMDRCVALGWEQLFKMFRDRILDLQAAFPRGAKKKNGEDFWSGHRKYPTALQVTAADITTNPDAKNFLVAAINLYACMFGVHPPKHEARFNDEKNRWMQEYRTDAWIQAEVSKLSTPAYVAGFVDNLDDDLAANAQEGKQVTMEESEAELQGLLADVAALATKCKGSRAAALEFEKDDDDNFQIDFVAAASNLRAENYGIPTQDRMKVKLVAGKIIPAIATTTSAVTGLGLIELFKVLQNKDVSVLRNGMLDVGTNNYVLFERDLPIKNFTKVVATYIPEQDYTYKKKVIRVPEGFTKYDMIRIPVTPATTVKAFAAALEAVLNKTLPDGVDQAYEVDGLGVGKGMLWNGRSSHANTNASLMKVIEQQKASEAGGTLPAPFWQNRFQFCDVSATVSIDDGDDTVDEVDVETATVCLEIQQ

[3] = target: AMP-activated protein kinase, AMPK (Homo sapiens) (UniProt P54646+O43741+P54619+Q9UGJ0+Q9Y478+Q13131+Q9UGI9); assay: AMP-dependent Kinase enzyme assay. An in vitro enzyme assay that detects ADP turnover that is directly proportional to AMPK activity. This uses naive AMPK that is activated during the assay with MK-8722; type: functional; conditions: 30 µM
[4] = target: Sialic acid-binding Ig-like lectin 9 (Homo sapiens) (UniProt Q9Y336); assay: Hs-Siglec9 ALPHAscreen SOP 20170721; conditions: 10 µM
Chain of Sialic acid-binding Ig-like lectin 9 (Homo sapiens) (Q9Y336 whole entry): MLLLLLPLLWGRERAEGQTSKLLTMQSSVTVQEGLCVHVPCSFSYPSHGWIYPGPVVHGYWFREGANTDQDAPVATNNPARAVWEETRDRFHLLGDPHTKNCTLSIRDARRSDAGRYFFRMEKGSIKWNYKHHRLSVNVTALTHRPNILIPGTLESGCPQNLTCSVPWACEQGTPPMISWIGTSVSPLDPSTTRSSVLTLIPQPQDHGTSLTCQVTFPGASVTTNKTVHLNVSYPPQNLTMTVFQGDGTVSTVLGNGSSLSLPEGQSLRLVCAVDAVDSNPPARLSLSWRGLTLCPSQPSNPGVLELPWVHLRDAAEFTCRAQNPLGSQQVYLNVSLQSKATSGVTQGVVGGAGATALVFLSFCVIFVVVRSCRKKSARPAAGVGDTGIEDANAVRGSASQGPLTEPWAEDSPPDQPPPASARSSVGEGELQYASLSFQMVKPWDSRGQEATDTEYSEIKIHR

Trypanosoma cruzi = assay: Trypanosoma cruzi phosphomannomutase and mannose-1-phosphate guanylyltransferase assay; type: functional; conditions: 10 µM
[5] = target: T2, Arginase-2, mitochondrial (Homo sapiens) (UniProt P78540); assay: in vitro enzyme assay to detect the production of urea directly proportional to the activity of Arginase II; type: functional; conditions: 33.3 µM; note: in the data most compounds retested in dose-response had high values
T2 sequence (whole entry): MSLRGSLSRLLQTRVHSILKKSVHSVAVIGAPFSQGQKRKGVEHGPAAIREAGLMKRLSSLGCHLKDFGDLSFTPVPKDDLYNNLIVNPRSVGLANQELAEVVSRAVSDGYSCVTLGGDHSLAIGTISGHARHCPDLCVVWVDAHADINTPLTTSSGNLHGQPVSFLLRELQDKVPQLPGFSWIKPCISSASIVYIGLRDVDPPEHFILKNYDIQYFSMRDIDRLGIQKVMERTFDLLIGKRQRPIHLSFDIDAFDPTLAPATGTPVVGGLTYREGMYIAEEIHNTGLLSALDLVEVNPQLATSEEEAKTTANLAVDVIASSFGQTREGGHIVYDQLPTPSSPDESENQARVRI

[6] = target: T3, Proteasome subunit beta (Trypanosoma cruzi) (UniProt O96673); assay: Trypanosoma cruzi proteasome chymotrypsin-like activity (TcProtChymo) assay.; note: in the data most compounds retested in dose-response had high values; type: functional; conditions: 9.37 µM
T3 sequence (whole entry): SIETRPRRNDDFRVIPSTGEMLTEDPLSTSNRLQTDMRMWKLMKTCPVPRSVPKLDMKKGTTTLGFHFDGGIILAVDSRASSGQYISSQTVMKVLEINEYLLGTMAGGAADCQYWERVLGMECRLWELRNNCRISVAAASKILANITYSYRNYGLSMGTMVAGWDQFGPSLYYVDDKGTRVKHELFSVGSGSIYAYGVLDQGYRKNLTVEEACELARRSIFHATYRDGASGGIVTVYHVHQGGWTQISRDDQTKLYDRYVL

Homo sapiens = species: Homo sapiens; assay: To identify inhibition of the IFN signalling (Jak-Stat) pathway via expression of an eGFP reporter gene under the control of an IFN-stimulated response element (ISRE) containing MxA promoter.; type: functional; conditions: 30 µM
[7] = target: T4, Tyrosyl-tRNA synthetase, putative (Trypanosoma cruzi (strain CL Brener)) (UniProt Q4DSP6); assay: Trypanosoma cruzi tyrosyl tRNA synthetase (TcYRS) _High Tyrosine SOP; type: functional; conditions: 30 µM; note: in the data most compounds retested in dose-response had high values
T4 sequence (whole entry): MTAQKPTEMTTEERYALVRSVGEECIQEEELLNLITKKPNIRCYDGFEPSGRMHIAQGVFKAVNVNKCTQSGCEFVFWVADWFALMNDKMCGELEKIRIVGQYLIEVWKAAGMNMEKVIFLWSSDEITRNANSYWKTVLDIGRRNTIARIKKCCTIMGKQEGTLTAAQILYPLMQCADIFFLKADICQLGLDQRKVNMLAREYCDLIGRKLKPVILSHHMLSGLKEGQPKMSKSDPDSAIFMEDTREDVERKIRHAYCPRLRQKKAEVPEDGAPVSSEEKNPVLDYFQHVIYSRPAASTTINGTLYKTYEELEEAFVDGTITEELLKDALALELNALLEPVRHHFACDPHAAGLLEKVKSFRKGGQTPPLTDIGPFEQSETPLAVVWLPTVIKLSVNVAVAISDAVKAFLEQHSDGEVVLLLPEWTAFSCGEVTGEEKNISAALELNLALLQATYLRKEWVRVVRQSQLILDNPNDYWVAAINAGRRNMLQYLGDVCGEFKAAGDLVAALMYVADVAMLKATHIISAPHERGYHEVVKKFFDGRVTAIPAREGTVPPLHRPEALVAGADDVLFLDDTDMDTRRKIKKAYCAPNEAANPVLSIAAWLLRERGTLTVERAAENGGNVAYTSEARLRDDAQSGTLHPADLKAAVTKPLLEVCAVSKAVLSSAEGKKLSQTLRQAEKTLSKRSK

[8] = target: T4, Tyrosyl-tRNA synthetase, putative (Trypanosoma cruzi (strain CL Brener)); assay: Trypanosoma cruzi tyrosyl tRNA synthetase (TcYRS) SOP; type: functional; conditions: 30 µM
[9] = target: Chromo domain-containing protein 1 (Saccharomyces cerevisiae (strain ATCC 204508 / S288c) (Baker's yeast)) (UniProt P32657); assay: ScCHD-1 Enzyme Inhibition Assay; type: functional; conditions: 30 µM; note: in the data most compounds retested in dose-response had high values
Chain of Chromo domain-containing protein 1 (Saccharomyces cerevisiae (strain ATCC 204508 / S288c) (Baker's yeast)) (P32657 whole entry, the tested form may be a part): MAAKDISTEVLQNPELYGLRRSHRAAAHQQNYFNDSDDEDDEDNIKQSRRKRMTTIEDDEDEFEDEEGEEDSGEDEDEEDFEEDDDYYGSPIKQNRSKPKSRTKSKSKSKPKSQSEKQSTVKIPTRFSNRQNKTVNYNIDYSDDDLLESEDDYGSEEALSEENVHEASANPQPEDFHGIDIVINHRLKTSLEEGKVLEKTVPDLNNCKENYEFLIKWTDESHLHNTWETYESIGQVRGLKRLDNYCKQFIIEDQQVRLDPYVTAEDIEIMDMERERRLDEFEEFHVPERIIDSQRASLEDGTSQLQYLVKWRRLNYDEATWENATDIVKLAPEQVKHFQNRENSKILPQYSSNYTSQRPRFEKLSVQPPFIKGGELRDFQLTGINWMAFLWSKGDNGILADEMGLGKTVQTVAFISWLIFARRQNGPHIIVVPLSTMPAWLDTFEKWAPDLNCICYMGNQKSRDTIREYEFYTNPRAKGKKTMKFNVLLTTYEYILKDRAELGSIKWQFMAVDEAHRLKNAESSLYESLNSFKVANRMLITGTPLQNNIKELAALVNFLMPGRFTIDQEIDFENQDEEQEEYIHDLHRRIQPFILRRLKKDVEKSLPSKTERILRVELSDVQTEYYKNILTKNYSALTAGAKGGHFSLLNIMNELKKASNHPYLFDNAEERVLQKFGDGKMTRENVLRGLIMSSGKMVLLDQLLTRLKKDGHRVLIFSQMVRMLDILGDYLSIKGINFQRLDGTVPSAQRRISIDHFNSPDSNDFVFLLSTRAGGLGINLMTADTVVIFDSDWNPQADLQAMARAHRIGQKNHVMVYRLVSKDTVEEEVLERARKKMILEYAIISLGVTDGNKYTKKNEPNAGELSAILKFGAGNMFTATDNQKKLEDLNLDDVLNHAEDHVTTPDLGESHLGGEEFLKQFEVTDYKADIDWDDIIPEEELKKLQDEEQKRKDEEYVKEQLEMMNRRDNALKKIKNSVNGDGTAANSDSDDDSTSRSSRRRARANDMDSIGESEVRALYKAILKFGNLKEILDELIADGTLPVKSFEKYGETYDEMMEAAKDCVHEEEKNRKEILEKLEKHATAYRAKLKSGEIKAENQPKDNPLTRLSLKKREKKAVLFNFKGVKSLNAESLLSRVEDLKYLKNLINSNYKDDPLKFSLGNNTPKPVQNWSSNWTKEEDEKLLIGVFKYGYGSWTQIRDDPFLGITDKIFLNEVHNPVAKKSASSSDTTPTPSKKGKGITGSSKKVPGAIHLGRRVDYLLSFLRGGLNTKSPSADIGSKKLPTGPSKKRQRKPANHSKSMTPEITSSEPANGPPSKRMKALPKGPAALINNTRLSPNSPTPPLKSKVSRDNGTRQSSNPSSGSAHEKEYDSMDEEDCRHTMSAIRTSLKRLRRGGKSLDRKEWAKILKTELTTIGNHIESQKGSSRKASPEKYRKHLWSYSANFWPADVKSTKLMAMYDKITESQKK

Compound | Percent Effect [1] [%] | Percent Effect [2] [%] | Percent Effect [3] [%] | Percent Effect [4] [%] | Percent Effect (Trypanosoma cruzi) [%] | Percent Effect [5] [%] | Percent Effect [6] [%] | Percent Effect (Homo sapiens) [%] | Percent Effect [7] [%] | Percent Effect [8] [%] | Percent Effect [9] [%]
Cc1ccn2cc(C(=O)N3CCCC3c3c(C)nn(C)c3C)nc2c1 (configuration not stated) | -7.15 | 8.86 | 7.77 | -1.49 | -3.79 | 1.5 | 9.09 | 4.07 | 5.21 | 0 | -3.05
CC(C)Oc1ncccc1CNC(=O)C1CCCN(C(=O)C2CC2)C1 (configuration not stated) | -5.21 | 5.26 | -7.89 | -1.61 | -4.89 | 0 | 7.52 | 24.1 | 2.45 | 7.32 | -4.9
COC1COC2(CCN(Cc3ccccc3Cl)CC2)C1 (configuration not stated) | -5.82 | 1.33 | 7.01 | 5.98 | -0.982 | 2.29 | 11.5 | 20.8 | -2.12 | 5.13 | 0.93
Cc1cnn(CCNCC(=O)NCC2(c3ccccc3)CCC2)c1 | -3.26 | 10.4 | 0.236 | -13.1 | -5.19 | -3.58 | 12.4 | 11.5 | 12.4 | 14.1 | -19.9
Nc1nc(C2CCN(C(=O)c3cncs3)CC2)cs1 | -7.01 | 12.2 | 9.81 | 5.35 | 1.38 | 0.232 | 3.59 | -3.51 | 3.23 | 11.7 | -8.22
Cn1ccnc1CN1CCC2(CC1)CC(NC(=O)c1ccccn1)CO2 (configuration not stated) | -1.87 | 20.8 | -1.66 | -10.3 | 1.28 | 3.23 | 9.4 | 0.302 | -20.1 | 16.7 | -10.2
CC(C)C(C)NC(=O)Nc1ccc(CS(C)(=O)=O)cc1 (configuration not stated) | -5.9 | 5.26 | 7.91 | 3.79 | 4.77 | -14.2 | 15.6 | 12.9 | -5.32 | 10.4 | -1.16
O=C(NCCn1ccnc1)NCC(c1ccco1)N1CCCCC1 (configuration not stated) | -3.12 | 2.6 | 4.65 | 2.57 | -4.41 | 1.9 | 3.64 | 13.9 | 2.86 | 2.35 | -18.2
CCCN(CCO)C(=O)C1CCC(=O)N(CCc2ccc(Cl)cc2)C1 (configuration not stated) | 0.568 | 6.94 | 1.97 | -2.89 | 2.23 | 3.53 | 8.77 | -9.44 | 4.21 | 7.69 | -5.01
O=C(NCC1CC1)C1CN(C(=O)c2cccs2)CC12CCOCC2 (configuration not stated) | -8.31 | 16 | 2.41 | 3.43 | 0.579 | -52.5 | 4.62 | -9.4 | 5.21 | -47.5 | -5.08
CCn1nc(-c2ccccc2F)ccc1=O | -4.01 | 0 | -2.64 | -3.3 | -9.29 | -12.7 | 4.55 | 11.8 | -1.07 | 8.64 | -2.39
CCN1CCC(NC(=O)CN2CCCC2Cn2cncn2)CC1 (configuration not stated) | -0.772 | 6.33 | -1.15 | -1.21 | -5.64 | 0.645 | 8.92 | 4.26 | 3.12 | 2.53 | -22.4
CCCc1nc(C(=O)N2CCCn3nc(CCC(=O)O)cc3C2)cs1 | -7.52 | 5.41 | 2.34 | 4.25 | 1.54 | 2.38 | 11 | 3.31 | 3.7 | 9.76 | -5.37
CC(C)CNC(=O)NC(=O)CNc1ccccc1SCC(C)C#N (configuration not stated) | -5.8 | 11 | 6 | 16.8 | 1.37 | 6.82 | 9.41 | 11.3 | 0 | 12.5 | -5.23
Cc1nc(C)n(CC2CCCN(CC(=O)Nc3nncs3)C2)n1 (configuration not stated) | -2.17 | -2.63 | 3.08 | 5.75 | -2.26 | -1.15 | 4.84 | -3.5 | 1.47 | 0 | -0.768
O=C(c1cc(C2CC2)[nH]n1)N1CCN(Cc2ccsc2)CC1 | -5.68 | 21.6 | -3.2 | 10.8 | 10.7 | 1.66 | 14 | 9.93 | 7.92 | 23.2 | -1.29
COCCN1CCC(CN(CC2CCCO2)C(=O)CCNC(C)=O)CC1 (configuration not stated) | -1.45 | -4.17 | -2.84 | -5.53 | -1.26 | 0.883 | 1.75 | -4.52 | 0 | 0 | 1.82
CCC(CNC(=O)c1ccc(=O)[nH]n1)N1CCc2ccccc2C1 (configuration not stated) | 0.395 | 13.5 | -10.4 | 10.4 | 3.48 | 11.4 | 17.9 | 2.58 | 7.94 | 12.2 | -3.16
c1ccc(CN2CCc3ncnc(-c4ccsc4)c3CC2)nc1 | -4.91 | 0 | 2.79 | 8.34 | -2.83 | 5.41 | 22.7 | -21 | 2.16 | 7.69 | 3.65
Cn1cc(-c2csc(N3CCOCC3)n2)cn1 | -3.35 | 1.39 | -45.6 | -2.23 | 1.26 | 2.21 | 0.702 | 1.08 | 15.8 | 28.2 | -0.624
CNC(=O)CS(=O)(=O)C1CCN(S(=O)(=O)c2c(F)cccc2F)CC1 | -2.05 | -2.74 | 6.92 | 0.634 | 5.68 | -1.82 | 3.9 | -17.8 | 1.07 | 0 | -1.05
c1coc(-c2noc(CN3CCCC(Cn4cncn4)C3)n2)c1 (configuration not stated) | -6.64 | 7.59 | -3.53 | 4.26 | 6.14 | -3.04 | 2.05 | 3.63 | -1.48 | 11.4 | -5.56
